# In PubChem BioAssay:
# Active and inactive are the calls of the source.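 The calls were made as follows, unless noted: active = fluorescence slope after compound addition differing from the mean of all screened samples at 99.7% confidence, in either direction; inactive = the rest.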
# Columns and labels:
# [1] = inhibitors of TNFa-induced NFkB p65 translocation, primary screen, imaging, HUVEC, MLSMR starter and 10KST1 sets (AID 438;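 active = inhibition above 20% together with a positive visual image hit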;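 also: compound added about 3h40 before a 20 min TNFalpha stimulation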;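 as to inhibition: signal is the nuclear over cytoplasmic p65 intensity ratio per well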); settings: HUVEC TNFa-induced p65 nuclear translocation; cell count: measured here: nuclei count (cytotoxicity indicator), at 2.08 µM; inhibition: at 2 µM, stronger effect = higher value, 0% TNFa-plus-vehicle, 100% no-TNFa wells
# [2] = reduction of polyQ htt aggregates in cells – imaging, exon1htt(103Q)mCFP cells, high-content imaging, primary screen (AID 483;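 active = visual image review flags a hit and inhibition of aggregation exceeds 20%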;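 also: compound exposure lasted 3 days before fixation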;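 as to nuclei count: percent of the per-plate median nuclei count of sample wells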); settings: exon1htt(103Q)mCFP cell line, aggregate imaging, at 2 µM; inhibition of aggregation: stronger effect = higher value; nuclei count: measured here: cell count, toxicity
# [3] = endothelial E-selectin expression blockers – imaging, HUVEC, immunofluorescence, MLSMR starter and 10KST1 sets, primary screen (AID 487;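 active = visually confirmed hit in the image check and inhibition above 20%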;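 as to inhibition: signal is fraction of cell area covered by stained E-selectin grains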;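 as to nuclei count: 100% = median nuclei count of all wells on the same plate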); settings: HUVEC TNFalpha-induced E-selectin immunofluorescence imaging, at 2 µM; inhibition: stronger effect = higher value; nuclei count: measured here: cell number, toxicity
# [4] = target: Voltage-gated potassium channel subunit beta-2 (Rattus norvegicus) (UniProt P62483); assay: inhibitors of rat Kvbeta2 reductase activity – biochemical, NADPH fluorescence, primary screen (AID 622;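 active = fluorescence slope higher than the sample average by over 3 SD, cut at about -0.22 in these data, passing the limit was not always enough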;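 also: slope of raw intensity against log time taken from 70 to 1610 s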); settings: recombinant KvBeta, 4-cyanobenzaldehyde reduction, at 10 µM, stronger effect = higher value
# Sequence of Voltage-gated potassium channel subunit beta-2 (Rattus norvegicus) (P62483 whole entry, looked up): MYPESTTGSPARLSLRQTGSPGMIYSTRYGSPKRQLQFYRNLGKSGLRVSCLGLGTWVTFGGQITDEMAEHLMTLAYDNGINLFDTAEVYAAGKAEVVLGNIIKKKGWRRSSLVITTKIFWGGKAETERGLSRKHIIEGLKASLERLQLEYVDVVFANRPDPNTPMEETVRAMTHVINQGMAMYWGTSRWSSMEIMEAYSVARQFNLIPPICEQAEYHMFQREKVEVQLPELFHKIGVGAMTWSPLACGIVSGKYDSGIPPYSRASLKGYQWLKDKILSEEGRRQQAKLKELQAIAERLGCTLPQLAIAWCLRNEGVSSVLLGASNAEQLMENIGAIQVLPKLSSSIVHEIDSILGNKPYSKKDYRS
# [5] = target: Voltage-gated potassium channel subunit beta-2 (Rattus norvegicus) (UniProt P62483); assay: enhancers of rat Kvbeta2 NADPH turnover – biochemical, NADPH fluorescence, primary screen (AID 623;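 active = NADPH fluorescence slope more negative than the mean of all samples by about 3 SD, 99.7% confidence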;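 also: fluorescence intensity change per second fitted from 20 to 320 s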); settings: Recombinant KvBeta, NADPH fluorescence decrease slope, 10 min; at 10 µM; stronger effect = lower value
# [6] = target: Alpha-2C adrenergic receptor (Homo sapiens) (UniProt P18825); assay: compounds altering alpha2C-coupled GIRK flux – cell-based, HEK293 alpha2C/GIRK1/2, thallium flux, primary screen (AID 624); settings: thallium flux BTC fluorescence, at 10 µM, actives lie on both sides;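 also: slope of fluorescence ratio to pre-addition baseline per second over 15 to 24 s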
# Sequence of Alpha-2C adrenergic receptor (Homo sapiens) (P18825 whole entry, looked up): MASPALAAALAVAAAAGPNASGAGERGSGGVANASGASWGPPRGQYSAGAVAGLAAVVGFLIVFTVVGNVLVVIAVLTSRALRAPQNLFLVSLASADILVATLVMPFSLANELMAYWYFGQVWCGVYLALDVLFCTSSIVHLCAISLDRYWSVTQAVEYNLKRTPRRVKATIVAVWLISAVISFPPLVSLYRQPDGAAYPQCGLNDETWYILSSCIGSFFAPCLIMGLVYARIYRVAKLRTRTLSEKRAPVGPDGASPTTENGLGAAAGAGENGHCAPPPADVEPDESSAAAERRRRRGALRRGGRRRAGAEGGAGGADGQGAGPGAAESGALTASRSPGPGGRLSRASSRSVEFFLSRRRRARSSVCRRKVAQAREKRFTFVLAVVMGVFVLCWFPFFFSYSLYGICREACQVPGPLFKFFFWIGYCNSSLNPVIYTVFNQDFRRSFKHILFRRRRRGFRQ
# [7] = blockers of RIG-like receptor reporter activation – cell-based, Sendai virus stimulus, luciferase, 10K MLSCN set, TLR/RLR signaling modifier project, primary screen (AID 602276;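 active = inhibition at or above 50% at 10 µM; inactive = inhibition below 50%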;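 also: firefly luciferase from ISG56 promoter only with Renilla not read in this screen; 0% = Sendai virus plus DMSO and 100% = medium plus DMSO without virus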); settings: HEK293 RL24 IRF3 luciferase reporter, at 10 µM, stronger effect = higher value
# [8] = TLR3 IRF3 reporter activation blockers – cell-based, poly I:C stimulus, luciferase, 10K MLSCN set, primary screen (AID 602277;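 active = inhibition of the reporter signal at or above 50%; inactive = inhibition below 50%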); settings: HEK293-TLR3 RL24 IRF3 luciferase reporter, at 10 µM, stronger effect = higher value
SMILES,cell count [1],inhibition [1],inhibition of aggregation [2],nuclei count [2] [%],inhibition [3],nuclei count [3] [%],fluorescence slope [4],NADPH fluorescence slope [5],slope [6],inhibition [7],inhibition [8]
CCN(CC)Cc1nc2c(c(=O)[nH]1)C1(CCCCC1)Cc1ccccc1-2,443,9.9% (inactive),-2.4% (inactive),89.3,-17% (inactive),101,-0.589 (inactive),-5.5e-05 (inactive),0.00352 (inactive),10% (inactive),10.5% (inactive)
COC(=O)C(C#N)C(=C1C(=O)CC(C)(C)CC1=O)c1ccc(O)cc1 (stereo not drawn),315,1.2% (inactive),12% (inactive),92.7,15% (inactive),109,-0.319 (inactive),-2.3e-05 (inactive),0.00607 (inactive),9.88% (inactive),10.9% (inactive)
O=C(NC(=O)c1ccc(Cl)cc1)Nc1cc(N2CCCCC2)ncn1,333,5.5% (inactive),11.3% (inactive),85.1,-70% (inactive),89.5,-0.48 (inactive),-4.9e-05 (inactive),0.00674 (inactive),13.2% (inactive),9.71% (inactive)
CC(=O)c1ccc(NC(=O)CCc2c(C)nc3ncnn3c2C)cc1,363,0% (inactive),11.4% (inactive),103,-31.1% (inactive),113,-0.498 (inactive),-2.9e-05 (inactive),0.00573 (inactive),-9.29% (inactive),-11.6% (inactive)
CCCc1[nH]nc2c1C(c1cn[nH]c1-c1ccc(F)cc1)C(C#N)=C(N)O2 (stereo not drawn),438,-8.3% (inactive),11.7% (inactive),89.8,-43.7% (inactive),137,-0.38 (inactive),-0.000105 (inactive),0.00672 (inactive),18.7% (inactive),23.5% (inactive)
Cc1cccc(-n2c(SCc3cc(=O)n4ccsc4n3)nc3ccccc32)c1,439,5.1% (inactive),-3.6% (inactive),97.1,-73.8% (inactive),112,-0.525 (inactive),1.8e-05 (inactive),0.00495 (inactive),-11% (inactive),-9.49% (inactive)
COCCn1cc(C(=O)c2ccccc2OCC(=O)Nc2cc(C)on2)cc(C#N)c1=O,455,5.8% (inactive),-23.9% (inactive),77.9,-7% (inactive),97.9,-0.368 (inactive),6.2e-06 (inactive),0.00464 (inactive),9.82% (inactive),15.9% (inactive)
O=S(=O)(c1ccc2c(c1)OCCO2)N1CCC(n2nnc3cc(F)ccc32)CC1,577,-9.9% (inactive),1.5% (inactive),78,-24.6% (inactive),103,-0.5 (inactive),-3e-05 (inactive),0.00521 (inactive),17.3% (inactive),17.7% (inactive)
O=C(NCc1ccc2c(c1)OCO2)C1CCCN(S(=O)(=O)c2cccc3cccnc23)C1 (stereo not drawn),741,-8% (inactive),20.4% (inactive),125,-40.6% (inactive),104,-0.527 (inactive),-6.1e-05 (inactive),0.00698 (inactive),15.2% (inactive),40.4% (inactive)
CCC(C)OC(=O)c1[nH]c2c(c1C)C(=O)CC(c1ccc(N(C)C)cc1)C2 (stereo not drawn),717,-3.2% (inactive),-40.7% (inactive),108,-31.4% (inactive),125,-0.506 (inactive),-3.4e-06 (inactive),0.00616 (inactive),-57.4% (inactive),-143% (inactive)
CCCC(=O)Nc1ccc(NC(=O)c2ccccc2OC)cn1,376,-3.6% (inactive),18.8% (inactive),90.7,-23.7% (inactive),96.3,-0.442 (inactive),7.2e-05 (inactive),0.00808 (inactive),1.27% (inactive),-1.09% (inactive)
Cc1ccc(-c2nnc(SCC(=O)N3CC(C)CC(C)C3)o2)cc1C (stereo not drawn),557,-1.6% (inactive),1.6% (inactive),32.1,-32.7% (inactive),120,-0.527 (inactive),-4.3e-05 (inactive),0.00676 (inactive),-0.246% (inactive),9.23% (inactive)
O=C(NCC1CCCO1)c1cccc(N2C(=O)C3C4C=CC(C4)C3C2=O)c1 (stereo not drawn),628,8.8% (inactive),0% (inactive),101,-16.1% (inactive),118,-0.42 (inactive),-4e-05 (inactive),0.00583 (inactive),8.37% (inactive),10.8% (inactive)
CCOc1ccc2[nH]cc(C(=O)N3CCN(CC)CC3)c(=O)c2c1,498,-16.7% (inactive),4.7% (inactive),77.2,-18.9% (inactive),94.8,-0.539 (inactive),1.9e-05 (inactive),0.00496 (inactive),-17.3% (inactive),-19.5% (inactive)
COc1ccc(OC)c(C2=NOC(C(=O)Nc3cc(C)nn3-c3ccccc3)C2)c1 (stereo not drawn),605,5.8% (inactive),-4.1% (inactive),84.1,10.7% (inactive),107,-0.605 (inactive),-4.8e-05 (inactive),0.00657 (inactive),7.53% (inactive),19.2% (inactive)
COCCNC(=O)CN1CCC(NC(=O)Nc2ccc(C(F)(F)F)cc2)CC1,515,0.8% (inactive),-24.7% (inactive),70.9,-85% (inactive),96.8,-0.296 (inactive),-4.5e-05 (inactive),0.0053 (inactive),5.43% (inactive),3.51% (inactive)
CN(Cc1cccs1)CC(O)COCc1ccco1 (stereo not drawn),407,6% (inactive),-40.7% (inactive),116,-28.9% (inactive),113,-0.591 (inactive),-4.7e-05 (inactive),0.00778 (inactive),11.5% (inactive),23.9% (inactive)
Cn1c(N2CCC(C(N)=O)CC2)nc2c1c(=O)n(Cc1ccc(Br)cc1)c(=O)n2C,537,-2.7% (inactive),4.3% (inactive),97.3,24.2% (inactive),95.1,-0.571 (inactive),-2.3e-05 (inactive),0.00671 (inactive),6.03% (inactive),1.39% (inactive)
CSCC[C@@H](Nc1nc(-c2ccccc2)nc2c1oc1ccccc12)C(=O)O,322,1.9% (inactive),-20.9% (inactive),83.4,-92.1% (inactive),123,-0.442 (inactive),9.3e-06 (inactive),0.00719 (inactive),4.35% (inactive),41% (inactive)
CCC1CCCCN1S(=O)(=O)c1ccc(C(=O)Nc2nnc(-c3ccccc3Cl)o2)cc1 (stereo not drawn),322,5.2% (inactive),-1.5% (inactive),107,-52.8% (inactive),108,-0.511 (inactive),-3.2e-05 (inactive),0.00627 (inactive),18.8% (inactive),16.9% (inactive)
COCCNC(=O)CN1CCN(Cc2cccc(Cl)c2)C1=O,752,-11.6% (inactive),28.6% (inactive),69.7,-47.9% (inactive),125,-0.536 (inactive),-4.6e-05 (inactive),0.00677 (inactive),6.1% (inactive),16.8% (inactive)
COCCOC(=O)c1cc(C(=O)c2cc(F)ccc2O)coc1=N,473,-11.2% (inactive),8.5% (inactive),107,-92.3% (inactive),115,-0.597 (inactive),-1.1e-05 (inactive),0.00549 (inactive),6.76% (inactive),11% (inactive)
Cc1ccc2c(c1)CCCN2C(=O)C1CCCO1 (stereo not drawn),354,-6.4% (inactive),7.6% (inactive),95,-84.4% (inactive),86.9,-0.417 (inactive),-4e-05 (inactive),0.00423 (inactive),10.7% (inactive),17.6% (inactive)
Cc1ccc(Cn2c(=O)c3ccccc3n3c(CCC(=O)O)nnc23)cc1,681,-13.4% (inactive),-2.1% (inactive),90,-55.9% (inactive),116,-0.554 (inactive),1.7e-05 (inactive),0.00669 (inactive),0.88% (inactive),12.6% (inactive)
Cc1cccc(NC(=O)CC2NC3CCCCC3NC2=O)c1 (stereo not drawn),384,-4.8% (inactive),-8.2% (inactive),81,6.9% (inactive),106,-0.358 (inactive),-2.9e-05 (inactive),0.00297 (inactive),13.5% (inactive),14.2% (inactive)
Cc1c(C(=O)NCc2ccoc2)oc2ccc3c(c12)C(=O)CC(C)(C)O3,214,7.4% (inactive),-2.1% (inactive),78.2,7.9% (inactive),103,-0.531 (inactive),1.8e-05 (inactive),0.00522 (inactive),-46% (inactive),-231% (inactive)
O=C(O)c1ccc2noc(-c3ccccc3)c2c1,755,-8.7% (inactive),16.9% (inactive),103,-15% (inactive),123,-0.378 (inactive),-3.4e-05 (inactive),0.00344 (inactive),-20.8% (inactive),-49.6% (inactive)
CC(=O)Nc1ccc(S(=O)(=O)N(C2=NCC(C)S2)c2ccccc2)cc1 (stereo not drawn),594,5.4% (inactive),-4.5% (inactive),95.5,-9.1% (inactive),109,-0.496 (inactive),-1.6e-05 (inactive),0.00617 (inactive),11.6% (inactive),11.1% (inactive)
